The target of assay [1] is Cellular tumor antigen p53 (Homo sapiens) (UniProt P04637). In words: Primary qHTS for small molecule compounds that upregulate eGFP-tagged delta133p53alpha (in N-terminal) cells. (AID 2060322).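 For activation: series mostly up to about 56 µM; 0% = DMSO vehicle and 100% = reference activator.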 Note: nearly all actives have a fitted effect of over 75% in size. Note: potency is the fitted concentration of half-maximal effect. The settings on record: NCI-H358 eGFP-delta133p53alpha fluorescence, 24 h; activation: hits give high values. In short, it runs like this:
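NCI-H358 cells pre-induced 24 h with 10 ng/ml doxycycline to express N-terminal eGFP-delta133p53alpha, then dosed 24 h at 37C without doxycycline; fixed, Hoechst-stained, GFP intensity by laser scanning cytometry, normalized to DMSO (0%) and 57.5 uM 5-azacytidine (100%).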

The target in assay [2] is Aldehyde dehydrogenase, mitochondrial (Homo sapiens) (UniProt P05091). Kind of assay: qHTS for Inhibitors of the Aldehyde Dehydrogenase Family (ALDH2) Primary screen (AID 2061308).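 Note: plate controls were vehicle for no effect and reference inhibitor for full effect; nearly all actives have a fitted effect of over 55% in size.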
The target of assay [3] is Retinaldehyde dehydrogenase 3 (Homo sapiens) (UniProt P47895). In words: qHTS for Inhibitors of the Aldehyde Dehydrogenase Family (ALDH1A3) Primary screen (AID 2061315).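 Note: plate controls were DMSO vehicle for no effect and reference inhibitor for full effect.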

Each structure is given as a SMILES string. Inconclusive results are not listed. Values without a mark were called inactive. Active and inactive are the calls of the source. Calls come from the whole dose curve; as a rule, active = well fitted curve in the direction sought with a large enough effect; inconclusive = small, poorly fitted or top-dose-only effect, or another doubt; inactive = no such curve, though single readings can be large; an effect the other way counts as inactive or inconclusive.

Sequence of Cellular tumor antigen p53 (Homo sapiens) (P04637 whole entry, looked up): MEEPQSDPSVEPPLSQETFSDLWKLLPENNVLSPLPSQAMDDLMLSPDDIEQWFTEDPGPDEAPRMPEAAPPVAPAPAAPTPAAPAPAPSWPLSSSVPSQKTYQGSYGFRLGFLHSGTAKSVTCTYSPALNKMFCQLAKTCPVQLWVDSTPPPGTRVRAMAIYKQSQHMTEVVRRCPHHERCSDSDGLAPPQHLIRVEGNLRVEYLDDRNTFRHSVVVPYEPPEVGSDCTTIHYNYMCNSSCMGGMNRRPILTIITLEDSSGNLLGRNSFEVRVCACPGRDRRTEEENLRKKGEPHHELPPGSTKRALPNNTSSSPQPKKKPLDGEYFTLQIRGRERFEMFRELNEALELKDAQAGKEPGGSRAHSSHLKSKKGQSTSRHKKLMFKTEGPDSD

With `CCCC(=O)C1(c2ccccc2)CCN(C(=O)[C@@H](Cc2ccc(OC)cc2)NC(=O)[C@@H](N)Cc2cncn2C)CC1`, in assay [1], the activation is 4.3%. Also, the Potency entry in assay [2] and in assay [3] was “inactive” in each case.
Turning to `CC(C)(O)C1CC=C(C(=O)OC[C@H]2O[C@@H](OC(=O)C3=CCC(C(C)(C)O)CC3)[C@H](O)[C@@H](O)[C@@H]2O)CC1` (some centres not stated), in assay [1], the activation was -8.4%. The Potency entry in assay [2] and in assay [3] was “inactive” in each case.
On to `CC/C=C\C[C@H]1C(=O)C=C[C@@H]1CCCCCCCC(=O)O`, for which, in assay [1], the activation was -8.93%. Further, the Potency entry in assay [2] and in assay [3] was “inactive” throughout.
In the case of `CC[C@H](C)/C=C(C)/C=C/C1=CC2=C(Cl)C(=O)[C@](C)(O)[C@H](OC(C)=O)[C@H]2CO1`, in assay [1], the Potency was 14.8 µM (active). Besides, the Potency entry in assay [2] and in assay [3] was “inactive” throughout.
